Measured values published in US20140271602, “NUCLEOTIDE-SPECIFIC RECOGNITION SEQUENCES FOR DESIGNER TAL EFFECTORS” (THE BROAD INSTITUTE INC., published 2014).

Biological target: T1, TALE1-NH (CACNA1C site 1 activator) (Xanthomonas (engineered), UniProt P14727 SEQ:1-983)
T1 chain: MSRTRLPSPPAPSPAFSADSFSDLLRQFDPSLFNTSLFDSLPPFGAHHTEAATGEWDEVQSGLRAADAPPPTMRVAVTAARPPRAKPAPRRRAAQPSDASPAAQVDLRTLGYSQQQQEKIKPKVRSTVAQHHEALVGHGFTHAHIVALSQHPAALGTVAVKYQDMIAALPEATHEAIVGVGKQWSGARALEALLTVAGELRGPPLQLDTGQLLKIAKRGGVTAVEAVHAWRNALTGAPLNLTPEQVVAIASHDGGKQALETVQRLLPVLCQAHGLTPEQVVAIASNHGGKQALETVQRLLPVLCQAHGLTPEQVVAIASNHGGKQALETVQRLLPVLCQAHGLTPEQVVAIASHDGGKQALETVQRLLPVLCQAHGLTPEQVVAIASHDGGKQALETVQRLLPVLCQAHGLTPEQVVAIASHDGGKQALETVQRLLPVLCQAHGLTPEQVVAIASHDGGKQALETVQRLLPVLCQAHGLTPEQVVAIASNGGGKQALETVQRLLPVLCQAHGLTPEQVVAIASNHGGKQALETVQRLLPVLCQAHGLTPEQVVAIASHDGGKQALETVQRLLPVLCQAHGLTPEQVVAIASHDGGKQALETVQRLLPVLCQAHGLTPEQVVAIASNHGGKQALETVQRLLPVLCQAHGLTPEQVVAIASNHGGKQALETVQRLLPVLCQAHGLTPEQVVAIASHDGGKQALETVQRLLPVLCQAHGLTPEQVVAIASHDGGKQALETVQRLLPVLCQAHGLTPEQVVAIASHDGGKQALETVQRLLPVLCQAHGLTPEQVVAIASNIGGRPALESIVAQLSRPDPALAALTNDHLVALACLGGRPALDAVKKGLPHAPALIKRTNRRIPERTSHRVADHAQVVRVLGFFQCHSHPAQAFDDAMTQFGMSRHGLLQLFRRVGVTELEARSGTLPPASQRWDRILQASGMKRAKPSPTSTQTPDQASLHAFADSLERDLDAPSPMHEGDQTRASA
Assay: cell_activity; luciferase reporter
Conditions: tags: VP64, 2A-GFP; dsDNA, one strand shown
Procedure: TALEs using NN, NK, NH, and HN as the G-targeting RVD were synthesized to target two distinct 18 bp target sites in the human CACNA1C locus. Changes in mRNA are measured using qRT-PCR as described previously. VP64, VP64 transcription activation domain. All results are collected from three independent experiments in HEK 293FT cells. Error bars indicate s.e.m.; n=3. FIG. 19(b) discloses SEQ ID NOS 63 and 62, respectively, in order of appearance.
To determine whether NH and HN are suitable replacements for NN as the G-specific RVD, specificity and activity strength of NN, NK, NH, and HN were directly compared. Two 18 bp targets within the CACNA1C locus in the human genome were chosen and four TALEs for each target were constructed, using NN, NK, NH, or HN as the G-targeting RVD (FIG. 19a). […] For each CACNA1C target site, four luciferase reporters were constructed: wild type genomic target, and wild type target with 2, 4, or all guanines mutated into adenines (FIG. 19a, G-to-A reporters), and compared the activity of each TALE using these reporters (FIG. 19a). […] Thus, focus was placed on the RVDs NN, NK, and NH in subsequent experiments to assess their usefulness in modulating transcription at endogenous human genome targets.

Row | Sequence | binding signal
1 | TCAACCCCTGCCGGCCCA | 71.4 % reduction vs wild-type site
2 | TCAACCCCTACCAACCCA | < 10 % of wild-type site activation
